Screening results from PubChem.
Most compounds without a hit are left out; they make up all but 1.4% or so of the library.
BJeLR viability: BJeLR cell viability loss. BJeLR (HRASV12) viability, CellTiter-Glo ATP luminescence, 48 h. AID 1554. inhibition, % (concentration not given with the values). actives 0.17% (n = 300,000); in the data active means inhibition above about 50%
PfHsp40 yeast: rescue of PfHsp40-mediated yeast toxicity | S. cerevisiae expressing PfHsp40, growth rescue, ATP luminescence | growth rescue, % at 12.5 µM | actives 0.68% (n = 340,000); in the data active means growth rescue above about 28%, passing the limit was not always enough;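 further: yeast W303a lacking pdr1 and pdr3 grown in galactose medium; growth measured after three days at 30 °C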
Sa ugtP lethal: growth inhibition of S. aureus ugtP deletion strain; S. aureus RN4220 ugtP deletion, OD600 growth, 16 h; growth inhibition, % (concentration not given with the values); actives 0.54% (n = 330,000); AID 1259309; in the data active means growth inhibition above about 68%;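 further: plate controls were untreated wells for no effect and antibiotic for full effect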
RN4220 kill: kills Staphylococcus aureus RN4220. S. aureus RN4220 growth, OD600, 16 h. inhibition, % (no concentration beside the values). actives 0.33% (n = 330,000); in the data active means inhibition above about 85%;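 further: plate controls were untreated cells for no effect and reference antibiotic for full effect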
PrP 5UTR inh: inhibition of PrP 5' UTR reporter expression; inhibition, % (test concentration not listed); actives 0.35% (n = 340,000); AID 488862; cell-based PrP 5' UTR mRNA reporter, plate reader; in the data active means inhibition above about 52%; further: 0 = median of the neutral control wells
Y pestis TopoI: blocks Yersinia pestis topoisomerase I activity | actives 0.064% (n = 360,000) | Y. pestis Topo-I cleavage product accumulation, plate reader | activity, % at 10 µM; in the data active means activity above about 50%, passing the limit was not always enough
Numbers without * were called inactive; · = no result shown.

SMILES | BJeLR viability | PfHsp40 yeast | Sa ugtP lethal | RN4220 kill | PrP 5UTR inh | Y pestis TopoI
CC(C)(C)C1COC(=O)CCCC=CCC(CC(=O)NCCO)C(=O)N1 (stereo not drawn) | · | · | -5 | 5 | · | ·
COc1ccc(C(=O)NC(=S)NNC(=O)c2c(-c3ccccc3)noc2C)cc1OC | 16 | 31* | 22 | 35 | -14 | 0
Cc1ccc(NC(=O)c2cc(-n3cnnc3)ccc2Cl)cc1 | -5 | 0 | 5 | 1 | -15 | 12
O=Cc1ccc(Oc2cc(-c3ccccc3)nc(-c3ccccc3)n2)cc1 | 18 | 0 | 100* | 69 | -1 | 0
FC(F)(F)c1cnc(N2CCN(C(=S)NCc3ccccc3)CC2)c(Cl)c1 | -11 | 77* | 46 | -8 | -24 | 19
C=CCC(CC(=O)NCCO)C(=O)NC(COC(=O)C(CC=C)CC(=O)OC(C)(C)C)Cc1c[nH]c2ccccc12 (stereo not drawn) | · | · | 3 | 6 | · | ·
COc1cc(-c2ccc3c(=O)c4ccccc4sc3c2)cc(OC)c1OC | · | 0 | -12 | 12 | -26 | 1
CN1CCN(C(=O)C2=CC(C3CCCCC3)CC(OCc3ccc(CO)cc3)O2)CC1 (stereo not drawn) | · | · | -7 | 4 | · | ·
Cc1cc(C)c2nc(NNC(=O)c3ccc(S(=O)(=O)N4CCCC(C)C4)cc3)sc2c1 (stereo not drawn) | 6 | 97* | -8 | 22 | 7 | -2
O=C1Nc2ccc(Br)cc2C1(O)c1ccccc1 (stereo not drawn) | -6 | -1 | -1 | 0 | 8 | -2
CC(C(=O)NC1C(=O)N2C(C(=O)O)=C(CSc3nnnn3C)CSC12)n1cc(Br)cn1 (stereo not drawn) | -9 | 0 | 100* | 100* | -12 | 6
COc1ccc2nc(NN=C(C)c3ccccn3)cc(C)c2c1 | · | 784* | · | · | -15 | 17
COC(=O)C1=C(c2ccc(OC)c(OC)c2)CC2CCC1N2C(=O)NC(C)C (stereo not drawn) | · | · | -5 | 4 | · | ·
O=C(CSc1nc2[nH]c(=O)cc(O)c2s1)Nc1cc(Cl)cc(Cl)c1 | 2 | 9 | -8 | 9 | -13 | -14
COc1cccc(-c2nc(-c3ccccc3)no2)c1 | 3 | -1 | 7 | -1 | -53 | 11
COc1ccc(C(=O)NNc2ccccc2)cc1 | 3 | -1 | 6 | 2 | -17 | -1
O=C(CC(=O)c1ccccc1O)c1cccc(F)c1 | -2 | 1 | 96* | 79 | -14 | -3
CC(C)c1ccc(-n2c(-c3ccccc3)c[n+]3c2CCc2ccccc2-3)cc1 | 11 | 4 | 100* | 96* | -8 | 14
COc1cc(/C=C/c2ccc3c(Br)cc(Br)c(O)c3n2)ccc1O | 39 | -1 | 100* | 99* | 28 | 4
O=[N+]([O-])c1ccc(NC(=S)NCc2ccc(F)cc2)cc1 | -5 | 109* | · | · | -28 | -16
O=C(c1ccc2c(c1)OCO2)N1CCC2(CC1)Oc1ccc(F)cc1C(=O)C21CC(c2cccnc2)=NO1 (stereo not drawn) | 2 | 1 | -1 | 4 | -2 | 24
CCOc1cccc(/C=N/NC(=S)Nc2cc(S(=O)(=O)N3CCOCC3)ccc2N2CCOCC2)c1O | -6 | 60* | · | · | 16 | 20
CC(C)C(CN(N=O)C(Cc1ccccc1)CN(C)N=O)N(CCc1ccccc1)N=O (stereo not drawn) | · | · | -6 | 7 | · | ·
COc1ccc(C)c2sc(N(CCCN(C)C)C(=O)c3ccc(S(=O)(=O)N4CCc5ccccc5C4)cc3)nc12 | 81* | -3 | -9 | -2 | -19 | -17
O=C(c1ccc2c(c1)OCO2)N(Cc1cccs1)C1(C(=O)NC2CCCCC2)CCCCC1 | -3 | 68* | -10 | 9 | -25 | 12
SMILES | BJeLR viability | PfHsp40 yeast | Sa ugtP lethal | RN4220 kill | PrP 5UTR inh | Y pestis TopoI
NC(C(=O)NC1C(=O)N2C(C(=O)O)=C(Cl)CSC12)c1ccccc1 (stereo not drawn) | · | · | 100* | 100* | · | ·
Cc1cccc(C2=NN(c3ccccc3)[C@@H](C(=O)N3CCOC3=O)[C@@H]2C)c1 | · | 33* | 15 | -7 | -13 | -4
CCCCCCCCOC(=O)CCn1[nH]c(=O)c2ccccc2c1=O | -2 | 200* | 1 | 4 | 6 | 5
CC(=O)OCC(=O)C1CCC2C3CCC4=CC(=O)CC[C@]4(C)C3CC[C@]12C (stereo partly drawn) | · | · | -9 | 0 | · | ·
CC(C)(C)N1C(=O)C2C(c3ccc(Br)cc3)N3C(=O)N(c4cccc(F)c4)C(=O)[C@@]3(C)C2C1=O (stereo partly drawn) | · | · | -15 | 2 | · | ·
NC(Cc1cc(I)c(O)c(I)c1)C(=O)O (stereo not drawn) | · | · | -5 | 8 | · | ·
O=C(Nc1cccc(C(F)(F)F)c1)Oc1ccc(Cl)c2cccnc12 | 12 | 125* | · | · | -4 | -10
COC(=O)C1=C(c2ccc(S(C)(=O)=O)cc2)C[C@@H]2CC[C@H]1N2C(=O)N1CCCCC1 | 5 | 78* | · | · | -18 | 8
